Assay outcomes from PubChem BioAssay.
The list is not random: actives were taken first. Their share in the collection is about 1.2%.
VCAM1 TNFa inh = reduces TNF alpha induced VCAM1 expression in HUVEC; 95,000 tested, 0.48% active; AID 802; HUVEC TNFa-induced VCAM-1 immunofluorescence, high-content imaging; inhibition, % at 2 µM;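 active means inhibition above the batch mean plus 3 SD, with images confirmed as a hit by eye, cut at about 37% in these data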
E-sel TNF inh = TNF alpha driven E-selectin expression inhibition. 120,000 tested, 0.71% active. inhibition, % at 2 µM. HUVEC TNFa-induced E-selectin immunofluorescence, high content;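 active means inhibition above the batch mean plus 3 SD, and confirmed as a hit on visual image review, cut at about 43% in these data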
cytoskel mod = alters cytoskeleton assembly in HUVEC cells; HUVEC TNFa F-actin phalloidin imaging, high content; 91,000 tested, 0.18% active; inhibition, % at 2 µM;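 active means inhibition above the batch mean plus 3 SD and confirmed as a hit by visual image inspection, cut at about 30% in these data, passing the limit was not always enough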
HUVEC tox TNFa = toxic to HUVEC cells under TNF alpha stimulation | HUVEC TNFalpha-stimulated, Hoechst cell count, imaging | cell count reduction, % at 2 µM | 93,000 tested, 0.17% active;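 active means cell count reduction exceeding the screen mean by over 5 SD, scaled to untreated wells per plate, cut at about 78% in these data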;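 further: cells counted after 24 h of TNF alpha exposure following the 1 h pretreatment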
Of the large screens only hits and unclear results are named; the others gave an inactive call.

COc1ccc(/C(O)=C2/C(=O)C(=O)N(Cc3cccnc3)C2c2ccncc2)cc1F (stereo unspecified)	E-sel TNF inh 70
CCCC(C)NC(=O)c1sc2nc3n(c(=O)c2c1C)CCC3 (stereo unspecified)	none (no result: VCAM1 TNFa inh, cytoskel mod, HUVEC tox TNFa)
Cc1ccc(C(=O)Nc2ccc(O)cc2C(=O)O)cc1	E-sel TNF inh 61
CC(Sc1nc(N)cc(=O)[nH]1)C(=O)NC1CCCCC1 (stereo unspecified)	VCAM1 TNFa inh 94
CCOC(=O)C1CCCN(C(=O)c2cc(=O)c3ccccc3o2)C1 (stereo unspecified)	none
Cc1ccc(S(=O)(=O)Cn2nnnc2C(C(C)C)N2CCN(c3nc4ccccc4s3)CC2)cc1 (stereo unspecified)	VCAM1 TNFa inh 50
CCOC(=O)Cc1csc(NC(=O)COc2ccc(N(C)S(=O)(=O)c3ccc(C)cc3)cc2)n1	VCAM1 TNFa inh 91
O=C(CC1SC(=NCCc2ccccc2)N(/N=C/c2cccs2)C1=O)Nc1ccc(Cl)cc1 (stereo unspecified)	none (no result: VCAM1 TNFa inh, cytoskel mod, HUVEC tox TNFa)
CCNCC(O)COCC(O)CNCC (stereo unspecified)	VCAM1 TNFa inh 62
CCN(CC)c1ccc2cc(-c3nc4ccccc4n3C)c(=O)oc2c1	VCAM1 TNFa inh 70 (no result: E-sel TNF inh)
CCCCn1cnc(C(=O)OCC)c1N	none (no result: VCAM1 TNFa inh, cytoskel mod, HUVEC tox TNFa)
Cc1cccc(NC(=O)c2cc3ccccc3o2)c1	none
Cc1cc(C)n(-c2nc(Nc3ccccc3)nc(-n3nc(C)cc3C)n2)n1	none
COc1ccc(S(=O)(=O)N(CC(N)=O)C2CCCCC2)cc1Cl	E-sel TNF inh 45
O=S(=O)(c1cccs1)N1CCN(CC(O)COc2cccc(Br)c2)CC1 (stereo unspecified)	VCAM1 TNFa inh 94
CC1=C([N+](=O)[O-])C(c2cccc(Br)c2)C2=C(N1)c1ccccc1C2=O (stereo unspecified)	VCAM1 TNFa inh 93
Cc1ccc2nc(C)cc(Nc3ccc4c(c3)OCCO4)c2c1	none
Nc1ccc(Br)cc1-c1nc2ccccc2[nH]c1=O	E-sel TNF inh 100 (no result: VCAM1 TNFa inh, cytoskel mod, HUVEC tox TNFa)
COc1cccc(OC)c1NC(=O)CN1CCC(NC(=O)c2cccc(F)c2)CC1	VCAM1 TNFa inh 99.8, cytoskel mod 70.4, HUVEC tox TNFa 92.2
CCC(Sc1nc(N)cc(=O)[nH]1)C(=O)NC(C(=O)OC)c1ccccc1 (stereo unspecified)	none
COc1ccc(C(=O)Nc2cc(C(=O)c3ccccc3)c(C)oc2=O)cc1	none (no result: E-sel TNF inh)
CCCCn1c(N)c(N(CCOC)C(=O)COc2ccc(Cl)cc2)c(=O)[nH]c1=O	none (no result: VCAM1 TNFa inh, cytoskel mod, HUVEC tox TNFa)
O=C(N/N=C/c1ccc([N+](=O)[O-])s1)c1cccnc1	E-sel TNF inh 72 (no result: VCAM1 TNFa inh, cytoskel mod, HUVEC tox TNFa)
O=C(C[n+]1cccc(/C=N/O)c1)N1CCCc2ccccc21	none (no result: VCAM1 TNFa inh, cytoskel mod, HUVEC tox TNFa)
COc1ccc(CNC(=O)c2ccc(NC(=O)CC3SC(N4CCCCC4)=NC3=O)cc2)cc1 (stereo unspecified)	E-sel TNF inh 77.4
COc1cccc(/C=N/NC(=O)CN2CC(c3ccccc3)CC2=O)c1OC (stereo unspecified)	none (no result: VCAM1 TNFa inh, cytoskel mod, HUVEC tox TNFa)
CCS(=O)(=O)Nc1ccc(-c2cc(-c3ccccc3)c3cc(C)ccc3n2)cc1	E-sel TNF inh 78.8 (no result: VCAM1 TNFa inh, cytoskel mod, HUVEC tox TNFa)
CCn1c(SCC(=O)Nc2ccccc2)nnc1C1CCCCC1	E-sel TNF inh 60
C=CCN1C(c2cccc(C(F)(F)F)c2)=CS/C1=C(/C#N)c1nnc(N2CCOCC2)n1-c1ccccc1	E-sel TNF inh 72 (no result: VCAM1 TNFa inh, cytoskel mod, HUVEC tox TNFa)
Cc1ccc2oc(Nc3nc(-c4ccccc4)cc(=O)[nH]3)nc2c1	E-sel TNF inh 100 (no result: VCAM1 TNFa inh, cytoskel mod, HUVEC tox TNFa)
CCCn1nc([N+](=O)[O-])c(C(C#N)c2nc3ccccc3s2)c(Cl)c1=O (stereo unspecified)	VCAM1 TNFa inh 51
Cc1ccccc1Cn1c(C(=O)OC(C)C)cc2c1ccn2C	none
COCCNC(=O)c1ccc(N(C)S(=O)(=O)c2ccc(OC)c(OC)c2)cc1	E-sel TNF inh 99.9
O=C1CC(/C=C/c2ccncc2)=Nc2ccccc2N1	none (no result: VCAM1 TNFa inh, cytoskel mod, HUVEC tox TNFa)
Cc1cc(NCCN2CCCCC2)n2c(nc3ccccc32)c1C#N	E-sel TNF inh 100.0
Cc1ccc(NC(=O)CC2NCCNC2=O)cc1 (stereo unspecified)	none
O=C(C1=NNC2C(=O)N(c3ccccc3)C(=O)C12)c1nc(Cl)ccc1Cl (stereo unspecified)	none (no result: VCAM1 TNFa inh, cytoskel mod, HUVEC tox TNFa)
CCCCc1ccc(NC(=O)c2cnccn2)cc1	none (no result: VCAM1 TNFa inh, cytoskel mod, HUVEC tox TNFa)
O=C(Nc1ccc(Br)cc1)c1ccco1	none
CC(C)(C)C1CCc2c(C(=O)NNC(=O)CCCC(=O)O)csc2C1 (stereo unspecified)	none (no result: VCAM1 TNFa inh, cytoskel mod, HUVEC tox TNFa)
CCC(CC)n1[nH]c(=O)c2c(C)cc(C)nc21	HUVEC tox TNFa 81
Cc1c(N=C/C=C2\N(C)c3ccccc3C2(C)C)c(=O)n(-c2ccccc2)n1C	E-sel TNF inh 63
Cc1cc(NC(=O)CSc2n[nH]c(N)n2)no1	E-sel TNF inh 67 (no result: VCAM1 TNFa inh, cytoskel mod, HUVEC tox TNFa)
O=C(Cc1ccc(-n2cccc2)cc1)NC1CCCCCC1	VCAM1 TNFa inh 40.7
O=C(N/N=C/c1cccnc1)c1ccc2c(c1)OCCO2	none (no result: VCAM1 TNFa inh, cytoskel mod, HUVEC tox TNFa)
COc1ccc(CCNC(=O)C(=O)NCc2ccc(C)cc2)cc1OC	E-sel TNF inh 50
O=C(Nc1ccccc1)N(CCc1ccncc1)C1CCCCC1	E-sel TNF inh 98
CCOC(=O)c1ccc2nc(CCC(=O)N[C@H](C(=O)OC)C(C)C)c(=O)n(CC)c2c1	none (no result: VCAM1 TNFa inh, cytoskel mod, HUVEC tox TNFa)
COC(=O)c1ccc(CC(=O)c2c(C)cc(O)cc2O)o1	none (no result: E-sel TNF inh)
CCOC(=O)c1ccccc1NC(=O)c1ccccc1N(C)S(C)(=O)=O	none (no result: HUVEC tox TNFa)
